An excerpt weighted towards active compounds, which were near 6.7% of everything screened.
C diff growth: inhibitors of Clostridium difficile growth | 86,000 tested, 0.25% active | growth activity, negative = inhibition, % at 16 µg/mL (by protocol) | Clostridium difficile clinical isolate growth, OD600, 24 h; stronger effect = lower value;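 active = mean growth activity at or below -80% and every replicate also at or below -80%; inconclusive = mean at or below -80% but some replicate above -80%; inactive = mean growth activity above -80%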;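 also: 0% = DMSO wells and -100% = levofloxacin 16 µg/mL wells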
Pf Dd2 growth: P. falciparum Dd2 growth inhibition; activity change, % at 10 µM; 94,000 tested, 2.3% active; SYBR Green, 72 h; stronger effect = lower value; in the data active = activity change below about -80%; inconclusive = no clear call, values can overlap the other calls
T cruzi growth-1: inhibitors of T. cruzi proliferation; inhibition, % at 8.34 µM; T. cruzi beta-gal in NIH3T3, GalScreen luminescence, 90 h; AID 624255; 77,000 tested, 5.9% active;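 active = mean inhibition above about 93%, with at least 55% of replicates each passing it, limit read from the data, passing the limit was not always enough; inconclusive = only one of those two conditions holds; inactive = neither condition holds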
T cruzi growth-2: Trypanosoma cruzi proliferation inhibition. shares compounds with T cruzi growth-1. T. cruzi beta-gal in NIH3T3, GalScreen luminescence, 90 h. inhibition, % at 8.35 µM. 5,600 tested, 72% active. AID 651739;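 active = mean replicate inhibition above about 95% and at least 55% of replicates individually reaching it, limit read from the data; inconclusive = only one of the two criteria is met; inactive = neither criterion is met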
T cruzi growth-3: blocks T. cruzi growth in NIH3T3 host cells. AID 651740. inhibition, % at 2.09 µM. T. cruzi beta-gal in NIH3T3, GalScreen luminescence, 90 h. 5,600 tested, 21% active. shares compounds with T cruzi growth-1;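 active = mean inhibition above about 95%, with at least 55% of replicates also reaching it, limit read from the data; inconclusive = meets just one of the two conditions; inactive = meets neither condition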;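 also: plate controls were neutral control median for no effect and positive control median for full effect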
3T3 cytotox: kills mouse NIH/3T3 fibroblasts; cytotoxicity (signal decrease), % at 8.35 µM; 5,600 tested, 14% active; shares compounds with T cruzi growth-1; NIH/3T3 viability, CellTiter-Glo ATP luminescence, 90 h;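 active = mean signal decrease across replicates above about 35% based on untreated-well scatter, with enough replicates individually passing, limit read from the data; inconclusive = no rule stated though some were filed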;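 also: 0% = median of neutral control wells and 100% = median of positive control wells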
NIH3T3 tox 2: kills mouse NIH/3T3 fibroblasts; shares compounds with T cruzi growth-1; NIH/3T3 viability, CellTiter-Glo ATP luminescence, 90 h; inhibition, % at 24.9 µM; 5,600 tested, 56% active;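 active = mean loss of cell viability signal at or above a set limit, and enough replicates individually reaching it; inconclusive = meets only the mean limit or only the replicate share; inactive = meets neither condition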;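 also: 0% = median of neutral control wells and 100% = median of positive control wells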
* marks the source's active call; other numbers are inactive results; u = inconclusive; x = no result given.

SMILES	C diff growth	Pf Dd2 growth	T cruzi growth-1	T cruzi growth-2	T cruzi growth-3	3T3 cytotox	NIH3T3 tox 2
C[C@@H]1CN([C@H](C)CO)C(=O)Cc2cc(NC(=O)C3CCCCC3)ccc2O[C@@H]1CN(C)Cc1ccc(C(=O)O)cc1	1	12	-16	x	x	x	x
C[C@@H]1CN([C@H](C)CO)C(=O)c2cc(NS(=O)(=O)c3ccc(F)cc3)ccc2O[C@@H](C)CCCCO[C@H]1CN(C)Cc1ccccc1	-1	-44	74	x	x	x	x
C[C@@H]1CN([C@@H](C)CO)C(=O)c2cccc(N(C)C)c2O[C@@H]1CN(C)Cc1ccc(C(=O)Nc2ccccc2N)cc1	2	-82*	113*	104*	42	31	73*
CCc1csc(N2[C@H](C#N)[C@H](c3ccc(C4=CCCC4)cc3)[C@H]2CO)n1	4	-28	103*	103*	29	-5	20
O=S(=O)(c1ccccc1F)N1CCCCN2[C@H](C1)[C@H](c1ccc(-c3cccnc3)cc1)[C@@H]2CO	-4	24	100*	98*	19	16	12
COc1cccc(S(=O)(=O)N(C)C[C@H]2OCc3cn(nn3)CCCC(=O)N([C@H](C)CO)C[C@@H]2C)c1	-2	23	u	17	21	10	-5
CN1[C@@H]2Cn3c(ccc(C4=CCCC4)c3=O)[C@H]1[C@@H](C(=O)NC1Cc3ccccc3C1)[C@@H]2CO	-4	0	82	x	x	x	x
C[C@@H]1CN([C@H](C)CO)C(=O)c2cc(-c3ccccc3)cnc2O[C@@H]1CN(C)C(=O)c1ccccc1F	3	3	x	x	x	x	x
Cc1ccc(S(=O)(=O)Nc2ccc3c(c2)CC(=O)N([C@H](C)CO)C[C@H](C)[C@@H](CN(C)Cc2ccc4c(c2)OCO4)O3)cc1	-9	-60	106*	104*	99*	-32	25*
CN(C)C(=O)c1cccc(-c2ccc3c(c2)[C@H]2[C@H](CCN2C(=O)c2ccccc2F)[C@@H](CO)N3)c1	1	-49	101*	104*	51	-8	-14
CC(C)NC(=O)Nc1ccc2c(c1)C(=O)N([C@H](C)CO)C[C@@H](C)[C@H](CN(C)C(=O)Nc1ccc(C(F)(F)F)cc1)OCCCC[C@@H](C)O2	8	-53	89	x	x	x	x
C[C@H]1CN([C@@H](C)CO)C(=O)CCCn2cc(nn2)CO[C@@H]1CN(C)C(=O)c1ccc(N2CCN(C)CC2)cc1	-6	-1	-20	x	x	x	x
C[C@@H]1CCCCO[C@@H](CN(C)C(=O)Nc2ccccc2)[C@H](C)CN([C@H](C)CO)C(=O)c2cc(NC(=O)NC3CCCCC3)ccc2O1	x	-48	105*	101*	47	14	11
C[C@@H]1CCCCO[C@@H](CN(C)C(=O)Nc2ccc(F)cc2)[C@@H](C)CN([C@H](C)CO)C(=O)c2cc(NC(=O)Nc3ccc(C(F)(F)F)cc3)ccc2O1	5	13	91	x	x	x	x
O=C(CN1CCOCC1)N1CCCCN2[C@H](CO)[C@H](c3ccc(/C=C/c4ccccc4)cc3)[C@@H]2C1	-12	-9	106*	108*	86	40*	41*
C[C@@H]1CN([C@H](C)CO)S(=O)(=O)c2ccc(/C=C/c3ccccc3)cc2O[C@@H]1CN(C)C(=O)Nc1cc(F)ccc1F	1	-64	x	x	x	x	x
CN1[C@H](C(=O)NCCCN2CCOCC2)[C@@H](CO)[C@@H]2Cn3c(ccc(/C=C/c4ccccc4)c3=O)[C@@H]21	-4	x	6	x	x	x	x
O=C(C[C@H]1CC[C@H](NC(=O)Nc2ccc(C(F)(F)F)cc2)[C@@H](CO)O1)NCc1cc(F)cc(F)c1	x	-39	103*	77	-24	-7	10
N#C[C@H]1[C@H](c2ccccc2)[C@@H](CO)N1S(=O)(=O)c1cccc(F)c1	4	17	45	x	x	x	x
CO[C@@H]1CN(C)C(=O)c2cc(NS(C)(=O)=O)ccc2OC[C@H](C)NC[C@@H]1C	-3	-3	x	x	x	x	x
COc1ccc2c3c([nH]c2c1)[C@H](CO)N(Cc1nccs1)CC31CN(Cc2ccncc2)C1	10	-34	x	x	x	x	x
CN1c2ccc(-c3cccc(F)c3)cc2[C@@H]2[C@@H](CCN2C(=O)Cc2cccnc2)[C@H]1CO	-6	-8	77	x	x	x	x
COCC#Cc1ccc([C@@H]2[C@H]3CN(S(=O)(=O)c4ccc(OC)cc4)CCCCN3[C@H]2CO)cc1	-4	-20	99*	100*	43	4	31*
O=C(Nc1cc(Cl)cc(Cl)c1)N[C@@H]1CC[C@@H](CCNS(=O)(=O)c2cccc(F)c2)O[C@H]1CO	10	-11	61	x	x	x	x
COc1ccc(NC(=O)Nc2ccc3c(c2)C(=O)N([C@H](C)CO)C[C@H](C)[C@@H](CN(C)S(=O)(=O)c2ccc(F)cc2)OCCCC[C@H](C)O3)cc1	1	-49	113*	110*	39	15	2
SMILES	C diff growth	Pf Dd2 growth	T cruzi growth-1	T cruzi growth-2	T cruzi growth-3	3T3 cytotox	NIH3T3 tox 2
CN(C)C(=O)c1cccc(-c2ccc3c(c2)[C@H]2[C@H](CCN2C(=O)c2ccccc2F)[C@H](CO)N3)c1	9	-10	99*	103*	83	-7	15
COc1ccc(CN(C)C[C@@H]2Oc3ccc(NS(C)(=O)=O)cc3C(=O)N([C@@H](C)CO)C[C@@H]2C)cc1	-1	5	x	x	x	x	x
CC(C)C#Cc1ccc2c(c1)O[C@@H](CN(C)C(=O)c1ccncc1)[C@H](C)CN([C@@H](C)CO)S2(=O)=O	4	-13	67	x	x	x	x
COc1cccc(-c2cnc3c(c2)C(=O)N([C@H](C)CO)C[C@H](C)[C@H](CN(C)Cc2cccc(C(F)(F)F)c2)O3)c1	23	-18	u	107*	80	30	61*
C[C@@H]1CN([C@H](C)CO)C(=O)c2cc(NC(=O)CCCCCC(=O)Nc3ccccc3N)ccc2O[C@@H]1CN(C)Cc1ccc(Cl)c(Cl)c1	x	-47	78	x	x	x	x
COc1ccc(NC(=O)Nc2ccc3c(c2)C(=O)N([C@@H](C)CO)C[C@@H](C)[C@H](CN(C)S(=O)(=O)c2c(C)noc2C)OCCCC[C@@H](C)O3)cc1	-2	-17	-70	x	x	x	x
CO[C@@H]1CN(C)C(=O)c2cc(NC(C)=O)ccc2OC[C@@H](C)N(CCc2ccccc2)C[C@@H]1C	8	7	3	x	x	x	x
COc1ccccc1-c1ccc2c(c1)[C@H]1[C@H](CCN1C(=O)C1CC1)[C@H](CO)N2	-1	-3	88	x	x	x	x
C[C@@H]1CN([C@H](C)CO)C(=O)c2cc(C#CCC3CCCC3)cnc2O[C@H]1CN(C)C(=O)CC1CC1	16	-52	u	96*	23	19	83*
